Screening data (PubChem BioAssay)
ROC1-CUL1 inh: human ROC1-CUL1 E3 ligase inhibition; P62877+Q13616; in vitro K48 di-Ub FRET, acceptor:donor ratio, 45 min; inhibition, % at 10 µM; 140,000 compounds, 0.6% hits; in the data active = inhibition above about 25%
Large screens that a line does not name were inactive. The sample as a whole holds a higher share of hits than the screen did.

CCC(C)c1cc(Cc2cc(C(C)CC)cc(C(=O)O)c2O)c(O)c(C(=O)O)c1 (stereo not given)	ROC1-CUL1 inh 80
CC1CC(=O)C=CN1C(=O)Oc1ccccc1 (stereo not given)	none
COc1ccc2c(c1)Cc1sc(NC(=O)c3cccc(Br)c3)nc1-2	none
CS(=O)(=O)Oc1ccc(Cl)cc1	none
COc1cc(CNc2ccc(N3CCCC3)cc2)cc(Cl)c1OCc1ccc(F)cc1	none
O=C1NN(c2cccc(F)c2)C(=O)/C1=C\c1cccc(OC(=O)c2cccs2)c1	ROC1-CUL1 inh 27
CCOc1ccc(-c2nc3cc(NC(=O)c4cccc(OC)c4)ccc3o2)cc1	none
CCOC(=O)C1=C(C)N=c2s/c(=C\c3cc(I)c(O)c(OC)c3)c(=O)n2C1c1ccc(OC)cc1 (stereo not given)	ROC1-CUL1 inh 46.0
O=C(NCCC1=CCCCC1)c1coc(CN2CCN(c3ncccn3)CC2)n1	none
CC1CCN(CCC(=O)Nc2ccc(F)cc2)CC1	none
Cc1ccc(CN2CCN(C3CCN(C(=O)c4ccccc4)CC3)C(=O)C2=O)cc1	none
COc1ccc(CNC(=O)CCn2nc(C)c3c(C)n(-c4ccccc4)nc3c2=O)c(OC)c1	none
Cc1ccc(-c2cc(C(=O)Nc3ccccc3C(N)=O)c3ccccc3n2)o1	none
O=C(Nc1ccc(-c2nc3cc(NC(=O)c4ccc(Cl)cc4)ccc3o2)cc1)c1ccc(Cl)cc1	none
Cc1ccc2onc(CC(=O)Nc3cc(F)ccc3F)c2c1	none
C=C1Cn2c(nc3sc4c(c3c2=O)CCCC4)S1	none
O=C1NN(c2ccc(Cl)c(Cl)c2)C(=O)/C1=C/c1cccc(OC(=O)c2cccs2)c1	none
O=C1OC(c2ccc3ccccc3c2)=N/C1=C/c1ccc(-c2cc(Cl)ccc2Cl)o1	none
COc1ccc2c(c1)Cc1sc(NC(=O)c3cccc(F)c3)nc1-2	none
O=C1NC(=S)S/C1=C/c1ccccn1	none
Cc1ccc(C(=O)NNC(=O)[C@@H]2CCCC[C@@H]2C(=O)O)cc1	none
CC(C)CN1C(=O)C(Cc2ccc(-c3cccc(C(=O)O)c3)o2)=NC1=S	ROC1-CUL1 inh 28
COc1cc(C2C3=C(CCCC3=O)OC3=C2C(=O)CCC3)cc(Br)c1O	none
COC(=O)CCC(=O)N1CCCC(C(=O)c2ccc3ccccc3c2)C1 (stereo not given)	none
CC1(C)Cc2ccccc2C2=CC(=C(C#N)C#N)C(=O)N21	none
COc1ccc2c(c1)c(=O)oc1ccccc12	none
CN1CCN(C(=O)c2ccccc2OCCOc2ccccc2)CC1	none
O=C1OC(c2cccc([N+](=O)[O-])c2)=N/C1=C/c1cccc(Oc2ccc([N+](=O)[O-])cc2[N+](=O)[O-])c1	none
Cc1cc(C(=O)N2CCCC(N3CCN(Cc4ccc5c(c4)OCO5)CC3)C2)no1 (stereo not given)	none
CC(=O)NC1=NC(=O)/C(=C/c2cc(C)n(-c3cccc(C(=O)O)c3)c2C)S1	ROC1-CUL1 inh 50
C=C(C)Cn1c(=O)c2c(nc3n(-c4ccc(OC)cc4)c(C)cn23)n(C)c1=O	none
COc1ccc(C(C2C(=O)C=C(C)OC2=O)C2C(=O)C=C(C)OC2=O)cc1 (stereo not given)	none
Cc1cc(Br)ccc1NC(=O)c1c(C)noc1C	none
CC(=O)Oc1c(/C=C(\C#N)C(N)=O)[nH]c2ccccc12	ROC1-CUL1 inh 47
CC(C)(O)C(=O)/C=C/c1cccc2ccccc12	ROC1-CUL1 inh 54
COC(=O)c1ccc(C(=O)Nc2ccc(-c3nc4cc(NC(=O)c5ccc(C(=O)OC)cc5)ccc4o3)cc2)cc1	none
Cc1ccccc1C(=O)Nc1cnc2c(C)cccn2c1=O	none
Cc1c(CC(=O)NCc2ccon2)c2c(n1CC1CCCO1)CCCC2=O (stereo not given)	none
O=C1NC(=O)C(=Cc2cc(O)c(O)c(Br)c2)C(=O)N1	ROC1-CUL1 inh 49
